Experimental data taken from PubChem BioAssay (NCI).
The panel holds about 83,000 compounds, 20% with a hit somewhere; the sample as a whole holds those more often.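 Step 1: grow cells in 96-well plates. Step 2: add test compound at a single concentration. Step 3: incubate 48 h. Step 4: record percent growth.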 A number with no mark means an inactive call. The source made the active and inactive calls. How the source made its calls: active means growth percent below 10; inactive means the rest.

system: COLO 205 colon; test: NCI-60 one-dose screen, 48 h (100 = growth as untreated, 0 = no growth, -100 = all killed); settings: 10 µM unless noted

Compound	growth
COc1ccc(/C=N\Nc2nc(SCCC(C)C)nc(-c3ccc(OC)cc3)c2C#N)cc1	68%
CC(C)=CCCC(C)c1ccc(C)c2c1OCN(CCCCCO)C2 (stereo not drawn)	90%
CCCCCN1C(=O)/C(=c2\sc3n(c2=O)C2C(NN=3)N(CC)C(=O)N2CC)c2ccccc21 (stereo not drawn)	0.959% (active)
